The results in this text go back to PubChem BioAssay (NCI).

The panel holds about 83,000 compounds, 20% with a hit somewhere; the sample as a whole holds those more often.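 Compound tested at a single concentration for 48 hours in 96-well plates; a percent growth value below 10 was scored as active.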 A number with no mark means an inactive call. Calls of active or inactive are those of the source.

Among the test systems are DU-145 prostate; K-562 leukemia; MALME-3M melanoma; MDA-MB-231 breast; RXF 393 renal; SF-268 CNS; SF-539 CNS; UACC-257 melanoma; M14 melanoma; SF-295 CNS.
Test in all cases: NCI-60 one-dose screen, 48 h (100 = growth as untreated, 0 = no growth, -100 = all killed)
Holding throughout (settings): 10 µM unless noted

For the compound `Cc1cc(Nc2ccc(C)c(Cl)c2)n2nc(C(F)(F)F)nc2n1`, the growth with DU-145 prostate was 42.5%; with K-562 leukemia it was 54.8%; with MALME-3M melanoma it was -15.2% (active); with MDA-MB-231 breast, 2.77% (active); in the test on RXF 393 renal, -9.51% (active); with SF-268 CNS, 39.4%. Also, the growth with SF-539 CNS was 33.1%; in the test on UACC-257 melanoma, 74.4%; in the test with M14 melanoma, 51.7%.

With `CCOc1cc2c(cc1OCC)C(c1cc(OC)c(O)cc1Cl)NCC2` (stereo not given), the growth was 110% in the test on DU-145 prostate; 53.3% with K-562 leukemia; 55.2% in the test on MALME-3M melanoma; 88.6% with MDA-MB-231 breast; 85.1% in the test on RXF 393 renal; 100% in the test on SF-268 CNS. In addition, the figures for the growth with SF-539 CNS, in the test on UACC-257 melanoma and in the test with M14 melanoma were 101%, 99.2% and 80.2%, respectively.

With `COc1ccc(/C=C\c2cc(OC)c(OC)c(OC)c2)cc1OCC(=O)Nc1ccc2nc(C)sc2c1`, the growth was 64.6% with DU-145 prostate; 18.4% with K-562 leukemia; 42.2% in the test on MALME-3M melanoma; 37.1% with MDA-MB-231 breast; 70.3% in the test on RXF 393 renal; 52.1% with SF-268 CNS. Also, the growth was 57.1% with SF-539 CNS, 58.5% in the test on UACC-257 melanoma and 25.9% in the test with M14 melanoma.

For the compound `CN1CCN(c2ccc(Nc3c4ccccc4nc4ccccc34)cc2)CC1`, the growth in the test with DU-145 prostate was 111%; in the test on K-562 leukemia, 105%; with MALME-3M melanoma, 103%; with MDA-MB-231 breast, 105%; in the test with RXF 393 renal, 110%; in the test with SF-268 CNS, 107%. Also, the growth is 99.6% in the test on SF-539 CNS, 103% in the test with UACC-257 melanoma and 113% with M14 melanoma.

For `COc1ccc2[nH]cc(-c3noc(C(=O)c4cn(C)c5ccc(F)cc45)n3)c2c1`, the growth in the test on DU-145 prostate is 103%; in the test on K-562 leukemia it was 101%; with MALME-3M melanoma, 95.5%; with MDA-MB-231 breast, 90.1%; in the test on RXF 393 renal, 116%; with SF-268 CNS it was 95.3%. Further, the growth is 98.8% with SF-295 CNS, 95.8% with SF-539 CNS, 97.5% in the test with UACC-257 melanoma and 98.6% with M14 melanoma.

Regarding `C=CCSSc1ncnc2c1ncn2C1OC(CO)C(O)C1O` (stereo not given), the growth in the test with DU-145 prostate is 35.2%; in the test on K-562 leukemia it was 40%; with MALME-3M melanoma, 48.3%; in the test on MDA-MB-231 breast it was 48.1%; in the test with RXF 393 renal, 34.6%; with SF-268 CNS, 28%. Also, the growth in the test on SF-295 CNS is 17.9%; with SF-539 CNS, 19.9%; in the test on UACC-257 melanoma, 39.8%; with M14 melanoma it was 15.4%.

Regarding `CCCn1c(=O)[nH]c(N)c([C@H]2c3ccccc3Oc3[nH]c(=O)n(CCC)c(=O)c32)c1=O`, the growth with DU-145 prostate was 75.1%; in the test with K-562 leukemia, 52.6%; in the test with MALME-3M melanoma, 78.4%; with MDA-MB-231 breast, 81.8%; with RXF 393 renal, 98.2%; with SF-268 CNS, 94.4%. Moreover, the growth in the test on SF-295 CNS is 88.1%; with SF-539 CNS it was 100%; with UACC-257 melanoma, 76.3%; in the test with M14 melanoma, 83.8%.

As for `CCCCCCN(CCCCCC)C(=N)c1ccnc2ccccc12`, the growth with DU-145 prostate was 85.1%; in the test on K-562 leukemia it was 16.8%; with MALME-3M melanoma, 76.2%; in the test on MDA-MB-231 breast it was 58.1%; in the test with RXF 393 renal it was 70.3%; in the test on SF-268 CNS, 83.8%. The growth with SF-539 CNS is 79.7%; with UACC-257 melanoma, 69.9%; in the test on M14 melanoma, 18.9%.

`CCCCn1c(-c2ccc(C(=O)O/N=C(\N)c3ccc4c(c3)OCO4)cc2)nc(-c2ccccc2)c1-c1ccccc1`: the growth in the test on DU-145 prostate was 46.4%; in the test with K-562 leukemia, -5.48% (active); in the test with MALME-3M melanoma, 55.6%; in the test on MDA-MB-231 breast, 33.1%; in the test on RXF 393 renal, 34.7%; in the test with SF-268 CNS, 29.4%. The growth is 61.4% in the test with SF-295 CNS, 58.1% in the test on SF-539 CNS, 79.9% with UACC-257 melanoma and 54.1% with M14 melanoma.

In the case of `O=C1/C(=C/c2ccc3c(c2)OCO3)SC(=S)N1CCc1ccc(O)cc1`, the growth in the test with DU-145 prostate is 52.3%; in the test with K-562 leukemia, 95.8%; with MALME-3M melanoma, 89.5%; with MDA-MB-231 breast it was 91.2%; with RXF 393 renal it was 111%; in the test on SF-268 CNS, 95.2%. The growth in the test with SF-295 CNS is 99.5%; with SF-539 CNS, 91.8%; with UACC-257 melanoma, 99.7%; with M14 melanoma, 94.4%.

For `CN(C)CCN1C(=O)c2cccc3c(N)ccc(c23)C1=O`, the growth in the test with DU-145 prostate is 25.9%; in the test with K-562 leukemia it was 2.08% (active); in the test on MALME-3M melanoma it was 46.7%; in the test with MDA-MB-231 breast it was 58.3%; in the test with RXF 393 renal, 4.79% (active); in the test with SF-268 CNS, 17.5%. The growth in the test with SF-295 CNS was 21.4%; with SF-539 CNS, 19.4%; in the test on UACC-257 melanoma it was 9.42% (active); in the test on M14 melanoma, 34.4%.

In the case of `COc1ccc(-c2nc3ccc(-c4nc5ccc(N6CCN(C)CC6)cc5[nH]4)cc3[nH]2)cc1OC`, the growth with DU-145 prostate is 77.6%; in the test on K-562 leukemia it was 40.5%; in the test on MALME-3M melanoma, 0.551% (active); with MDA-MB-231 breast it was 82.9%; in the test on RXF 393 renal, 96.6%; in the test with SF-268 CNS it was 50.6%. The growth is 66.6% in the test on SF-295 CNS, 70.5% with SF-539 CNS, 25.2% with UACC-257 melanoma and 18.3% in the test on M14 melanoma.

For the compound `Cc1ccc(C2Oc3ccccc3C3CC(c4cccs4)=NN32)cc1` (stereo not given), the growth in the test with DU-145 prostate is 97%; in the test on K-562 leukemia, 101%; in the test on MALME-3M melanoma, 95.1%; in the test on MDA-MB-231 breast, 91.3%; in the test with RXF 393 renal it was 101%; in the test with SF-268 CNS, 91.4%. Further, the growth is 99% in the test on SF-295 CNS, 90.1% with SF-539 CNS, 98.6% in the test on UACC-257 melanoma and 99.3% with M14 melanoma.
